Assay results as given in the OligoGym collection.

Target: MRC1L1
Experiment: pooled miR-30 sensor sort-seq; sequence = guide strand
Conditions: shRNA
Further: reference of the scale not given here.

| Sequence | sensor-assay potency score (higher = more potent) |
| --- | --- |
| TAACAACACAGTCAGCATCTTC | -0.367 |
| TTCTGAATTGACATCATTCAGC | -0.303 |
| TTGCTCATGAATCTCTGTGATG | -0.904 |
| TTATAGATTAAAAATTGCCTGG | -0.0737 |
| TAGAGAGTGATAGCAACCCAGT | -0.877 |
| TAAAGCTACACAATCATTCCGT | 0.804 |
| TTGGGTTCGGGAGTCGTCGTGG | 0.34 |
| TATAGTAACAGTGACCATGGAA | 0.0156 |
| TACAGCTTGAAACACAAGCTTG | -1.09 |
| TTGTTTTCAAACTTGAACGGGA | 0.456 |

Target: MRFAP1
Experiment: as above
Conditions: shRNA

| Sequence | sensor-assay potency score (higher = more potent) |
| --- | --- |
| ATGAGCATATTGTCCATCTCCC | -0.693 |
| AGCACCTCCACTTCCTCCGGTT | -1.22 |
| TTTGATCTGGATGAGCATATTG | -1.65 |
| TCTCCTTGGCCTTCTCCTCGGC | -0.368 |
| TTGATCTGGATGAGCATATTGT | -0.361 |
| TCCTCGGCCTTCTCGCACCTCT | -1.7 |
| TCTGGATGAGCATATTGTCCAT | -0.959 |
| CTGGATGAGCATATTGTCCATC | -2.34 |
| TTCGCAATCTCCTTGGCCTTCT | -0.202 |
| TTCTCCTCGGCCTTCTCGCACC | -1.46 |
| TATCCGCCGGACCAGCTCCACC | -1.87 |
| TTGACCAGAATCCATTGGCTGG | -0.987 |

Target: MRO
Experiment: as above
Conditions: shRNA

| Sequence | sensor-assay potency score (higher = more potent) |
| --- | --- |
| TTTTCTTATACTTTCTCACCTT | 0.132 |
| TTTCTTATACTTTCTCACCTTG | -0.188 |
| TATCATTGATGTCCTTTTCTGC | -0.559 |
| ATACAGTCCATACACCAGCAGG | -1.19 |
| TAGTGTTCCTTTGATCTTCTTC | 0.466 |
| TTTGCAAGCCTTGGCAACCTGG | -1.05 |
| AAGAACTGCAGGATCTCTGGAT | 0.374 |
| TTGATCTTCTTCACTCTGGAAG | -0.557 |
| TATACTTTCTCACCTTGTCAGG | -0.957 |
| TTGTTTTGCAAGCCTTGGCAAC | -1.43 |
| TCATCATCTAATAAAGTCCTGG | -0.176 |
| TTTGATCTTCTTCACTCTGGAA | -0.504 |

Target: MRPL14
Experiment: as above
Conditions: shRNA

| Sequence | sensor-assay potency score (higher = more potent) |
| --- | --- |
| TAGTATCTGGTCGCCCACCTTG | -1.26 |
| TTGTCCACCACTCGTACCCGCG | -1.02 |
| TCATCTTCTGAATCGCACTCAG | -0.0883 |
| TTGCCCACTCCATTCTTCTTAT | -0.852 |
| TGTTGGAGTCGAATCTGGGGGT | -0.258 |
| TTGATGGCCAGTAGTATCTGGT | -0.918 |
